This is part of a sample that, as a whole, favours compounds with a hit. Of some 83,000 tested, about 20% had one in any assay.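 Growth was measured after 48 h exposure to one concentration of compound in 96-well plates. Values under 10 count as active.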 Values without a mark were called inactive. The source made the active and inactive calls.

The test relates to SK-MEL-5 melanoma. As to the kind of experiment: NCI-60 one-dose screen, 48 h (100 = growth as untreated, 0 = no growth, -100 = all killed). Conditions: 10 µM unless noted. How it is done:
Growth inhibition of the SK-MEL-5 human tumor cell line is measured as a screen for anti-cancer activity. Cells are grown in 96 well plates and exposed to the test compound for 48 hours. Compounds are tested at a single concentration, which is 10^-5 M for most compounds. The reported endpoint is percent growth (GI% or GIPRCNT), where numbers from 0 - 100% represent growth inhibition, and numbers from -100% - 0 represent cell death. For example, a value of 40 represents 60% growth inhibition. A value of 0 means no net growth occurred over the course of the experiment. A value of -40 indicates 40% of cells at the beginning of the experiment died by the end of the experiment. A value of -100 means all cells are dead at the end of the experiment.
NCI-60 Human Tumor Cell Lines Screen was performed using the standard one-dose NCI protocol, which is described in more detail at https://dtp.cancer.gov/discovery_development/nci-60/default.htm.
Compounds with GIPRCNT values below 10 were considered active. Activity score was based on GIPRCNT using the following formula: […]
Score is 0 for GIPRCNT values of 100 or above, 50 for GIPRCNT values of 0, and 100 for GIPRCNT values of -100.
As to `COc1cc2c(c(OC)c1OC)C(=O)CC(c1cccc(C(=O)Nc3cccc(Br)c3)c1)O2` (stereo not given), the growth is 72.9%. On to `COc1ccc(C(=O)CN2C(=O)NC(c3ccccc3)(c3ccccc3)C2=O)cc1`, for which the growth was 99.7%.

As for `COc1cc(OC)c2c(=O)cc(-c3ccccc3)oc2c1`, the growth was 95.9%. In the case of `CCC(C)C1NC(=O)C(CCCCN)NC(=O)C(CCCCN)NC(=O)C(CC(C)C)NC(=O)C(CCCCN)NC(=O)C(C(C)CC)NC(=O)C(C(C)C)NC(=O)C(C(C)CC)NC(=O)C(CCCCN)NC(=O)C(CCCCN)NC(=O)C(C)NC(=O)C(CCCCN)NC(=O)C(CC(C)C)NC1=O` (stereo not given) it was 2.11% (active); in that of `Cc1ccc(NC(=O)CCl)cc1Cl`, 87.2%. Next, `COC(=O)/C(Br)=C/c1c[nH]c2ccc(Br)cc12`: 85.1%; `COC(=O)[C@H](Cc1cn(C)cn1)NC(=O)[C@@H](NC(=O)Nc1cc(C(F)(F)F)cc(C(F)(F)F)c1)C(C)(C)C`: -67.4% [100 µM] (active). Next, `O=C(NCCCl)Nc1nccnc1OCc1ccc(F)cc1`: 107%; `CCCCCC(=C/c1ccccc1)/C=N/N=C(N)N`: -91.5% (active); `CCCCCCCCCCCCCCCCCC(=O)Nc1ccc(O)cc1`: 105%. On to `Oc1ccc(N=Nc2ccc(N=Nc3ccccc3)cc2)cc1`, for which the growth is 39.1%. In the case of `COC(=O)C(N)CC(C)C` (stereo not given) it was 103%; in that of `CCCC(C)c1cc(Cc2cc(Cl)cc(Cl)c2O)c(O)c(Cc2cc(Cl)cc(Cl)c2O)c1` (stereo not given), -58.5% (active). Next, `COc1ccc(/C=C(/C(=O)N2CCN(c3ccc(C)cc3)CC2)c2cc(OC)c(OC)c(OC)c2)cc1N`: -30.7% (active). Next, `COc1ccc2c(c1)/C(=C1/S/C(=N/c3nnc(C)s3)NC1=O)C(=O)N2Cc1ccc(Br)cc1`: 36.3%; `CCCCCCCCCCCCOC(=O)/C=C\C(=O)NC(N)=O`: 99.6%; `COc1ccc2c(c1)cn1c3ccc(O)cc3[nH]c(=O)c21`: 13%.

With `O=C(CBr)OCc1ccc([N+](=O)[O-])o1`, the growth is 113%. In the case of `Cc1ccc(C(=O)Nc2ccc(CN3CCN(C)CC3)c(C(F)(F)F)c2)cc1C#Cc1cncc2ncccc12`, the growth was -99.3% (active).

Take `CNCCCNCCCCNCCCN1C(=O)c2ccc3c4c(ccc(c24)C1=O)C(=O)N(CCCNCc1ccccc1OC)C3=O`: the growth is 10.7%. In the case of `O=P(OCCCl)(OCCCl)C(O)c1ccccc1Cl` (stereo not given), the growth is 112%. Next, `COc1ccc(C2=NN(C(=O)c3cc(-c4ccc(C)cc4)nc4ccccc34)C(c3cc(-c4ccccc4)nn3-c3ccccc3)C2)cc1` (stereo not given): 97.8%; `COC(=O)C1CC(=O)N(C(=O)Nc2ccc(Cl)cc2Cl)C1` (stereo not given): 108%. In the case of `CCCC(=O)NNc1[nH]c(-c2ccc(OC)cc2)cc1C(=O)OCC` it was 111%. Next, `CCCCn1c(Cc2ccc(OC)cc2)nc2cc(OC)c(OC)cc2c1=O`: 36.6%; `CC(=N\N=C(N)N)/C(=N/N=C(N)N)c1ccccc1`: 102%; `O=c1oc2ccc3ccccc3c2cc1-c1ccnc2[nH]c(=S)[nH]c(=O)c12`: 97.8%. Regarding `Cc1nc2c(nnn2-c2ccccc2)c2nc(-c3ccccc3)oc(=O)c12`, the growth was 104%.

In the case of `FC(F)(F)c1cccc(-c2[nH]ncc2-c2nnnn2-c2ccccc2)c1`, the growth is 20.8%. In the case of `CC([C@H]1CC=C2C3CCC4=C[C@@H](N(C)C)CC[C@]4(C)C3CC[C@@]21C)N(C)C` (stereo not given in full) it was 23.6%; in that of `COc1ccc(C(=O)NCCNc2nccc(-c3c(-c4ccc(F)cc4)nc4sccn34)n2)cc1`, 38.1%; in that of `CC1CCCCC[N+]12CCCC2` (stereo not given), 99.5%. Consider `CC1(C)C(O)NC(Cl)=C(C#N)C1(C#N)C#N` (stereo not given), for which the growth was 114%. With `CCCCCCCCCC[N+](C)(C)C`, the growth is -13.6% (active). `C=C[C@]1(C)C=C2C(=O)[C@@]3(O)OC[C@@]4(CCCC(C)(C)C43O)C2(O)C(O)C1` (stereo not given in full): the growth is 91.6%.

As to `CN1CCN(Cc2ccc(NC(=O)c3cncc(C#Cc4c(N)ncc5ccc(F)cc45)c3)cc2C(F)(F)F)CC1`, the growth is -93.1% (active). Take `Cc1ccc2c(c1)C(=O)CCS2`: the growth is 104%.

Consider `O=S(=O)(O)c1ccc2c(c1)Sc1cc(S(=O)(=O)O)ccc1O2`, for which the growth was 112%.

As to `COc1cc(-c2nn(-c3ccc(NC(=O)c4ccc(Cl)c(C(F)(F)F)c4)cc3)cc2-c2ccncc2)ccc1Cl`, the growth is -93.3% (active). Next, `C/C(=N\Nc1cccc(Cl)n1)c1ccccn1`: -51.6% (active).

The values are drawn from PubChem BioAssay (NCI).
